Source: PubChem BioAssay
mIDH1 inhibitor = inhibitors of human mutant IDH1 R132H | O75874 | IDH1-R132H enzyme, NADPH consumption, diaphorase/resazurin fluorescence | Potency, µM (titrated, usually from 76.6 µM), inactives show at the highest dose activity change, negative = inhibition, most hits filed as inhibitors | 390,000 compounds, 0.093% hits; also: % is scaled to controls: 0 for no effect and ±100 for the full control effect; nearly all actives have a fitted effect of over 65% in size
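IDH1-R132H (0.5 ug/mL dispensed) in pH 7.5 Tris buffer was preincubated 30 min with compound, then given a substrate mix of 0.016 mM NADPH and 2 mM alpha-KG for 80 min at room temperature; remaining NADPH was read by diaphorase/resazurin fluorescence.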
ELG1 DNA repair = inhibitors of ELG1-dependent DNA repair in HEK293T cells. HEK293T ELG1-luciferase reporter, luminescence, 16 h; DNA damage induced by 5-fluorouridine. Potency, µM (highest dose often 46.1 µM), for the others: top-dose activity change, negative = inhibition, usual class: inhibitors. 330,000 compounds, 2.3% hits; also: % is scaled to controls: 0 for no effect and ±100 for the full control effect; nearly all actives have a fitted effect of over 55% in size
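Step one: seed 2,000 cells per well. Step two: pin-transfer compound or DMSO alongside 5-fluorouridine. Step three: incubate 16 hr, 37 °C, 5% CO2. Step four: add ONE-Glo, wait 30 min, read luminescence.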
A549 tox = A549 cytotoxicity, counter-screen for Nrf2 inhibitors; 390,000 compounds, 0.16% hits; A549 ARE-Fluc cells, CellTiter-Fluor viability, 18-24 h; Potency, µM (highest dose often 46 µM), without a hit: top-dose activity change, negative = cytotoxicity, most hits filed as inhibitors; also: % is scaled to controls: 0 for no effect and ±100 for the full control effect
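Cytotoxicity counterscreen: CellTiter-Fluor fluorescence was measured in A549 ARE_Fluc cells after 18-24 h of compound exposure in a concentration series. The subsequent BugLite luminescent read reports ARE-luciferase activity.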
Nrf2 activator = activates Nrf2 signaling; 410,000 compounds, 0.31% hits; AREc32 ARE-luciferase reporter (MCF7-derived line), luminescence, 24 h; Potency, µM (highest dose often 46.1 µM), for the others: at the top dose activation, actives largely listed as activators; also: % of control where 0% means no effect; nearly all actives have a fitted effect of over 65% in size
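Nrf2 activation is followed as ARE-luciferase induction in the AREc32 line after one day of compound treatment; luminescence is read with Steady-Glo.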
Nrf2 inh = inhibitors of Nrf2 signaling | Potency, µM (top dose mostly 46 µM), for inactives: top-dose activity change, negative = inhibition, most hits filed as inhibitors | 360,000 compounds, 2.1% hits | A549 ARE-Fluc reporter, luciferase luminescence, 18-24 h | AID 504444; also: % is scaled to controls: 0 for no effect and ±100 for the full control effect; nearly all actives have a fitted effect of over 60% in size
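A549 ARE_Fluc cells (5000/well, 5% FBS OPTI-MEM) pre-incubated 2 h, then treated with compounds 18-24 h at 37C/5% CO2 in concentration-response. CellTiter-Fluor viability read first; BugLite luciferase luminescence after 15 min at room temperature gives Nrf2 activity.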
ELG1 FLuc counter = luciferase inhibition in cell-free luciferin readout for ELG1 hits; 350 compounds, 3% hits; shares compounds with ELG1 DNA repair; cell-free firefly luciferase luminescence counter-screen, ViewLux; Potency, µM (highest dose often 46.1 µM), for the others: top-dose activity change, negative = inhibition, usual class: inhibitors; also: % is scaled to controls: 0 for no effect and ±100 for the full control effect
ELG1-Luc inh = inhibits ELG1-dependent DNA repair in HEK293T cells, confirmed; shares compounds with ELG1 DNA repair; HEK293T ELG1-luciferase levels, luminescence; cells co-treated with 5-fluorouridine; Potency, µM (top dose mostly 46.1 µM), without a hit: at the highest dose activity change, negative = inhibition, usual class: inhibitors; 670 compounds, 68% hits; also: % is scaled to controls: 0 for no effect and ±100 for the full control effect; nearly all actives have a fitted effect of over 55% in size
ELG1-Luc MMS = inhibits ELG1-dependent repair under MMS stimulation in HEK293T cells. shares compounds with ELG1 DNA repair. HEK293T luciferase-tagged ELG1 level, MMS stimulated. Potency, µM (top dose mostly 46.1 µM), for inactives: at the highest dose activity change, negative = inhibition, usual class: inhibitors. 670 compounds, 53% hits. AID 624249; also: % is scaled to controls: 0 for no effect and ±100 for the full control effect; nearly all actives have a fitted effect of over 60% in size
ELG1 5-FU = confirmation of ELG1 repair inhibitors: viability with 5FU | AID 624250 | Potency, µM (series often up to 46.1 µM), for inactives: top-dose activity change, negative = viability loss, usual class: cytotoxic | shares compounds with ELG1 DNA repair | cell viability with 5-FU, ELG1-dependent repair | 670 tested, under 10 active;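 also: ELG1-luc HEK293T cells cotreated with 5-fluorouridine at 10 µM final; viability measured 16 h after compound addition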
ELG1 MMS viab = confirmation of ELG1 repair inhibitors: viability with MMS | Cell viability with MMS, ELG1-dependent DNA repair | Potency, µM (top dose mostly 46.1 µM), for inactives: at the top dose activity change, negative = viability loss, hits mostly cytotoxic | 670 compounds, 33% hits | shares compounds with ELG1 DNA repair | AID 624251;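 also: ELG1-luc HEK293T cells co-treated with 10 µM MMS; viability read 16 h after compound addition; % is scaled to controls: 0 for no effect and ±100 for the full control effect; nearly all actives have a fitted effect of over 60% in size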
ELG1 unstim viab = counter-screen for ELG1 repair inhibitors: unstimulated cell viability | shares compounds with ELG1 DNA repair | cell viability counter-screen, unstimulated, luminescence | Potency, µM (doses to about 45.9 µM), for the others: at the highest dose activity change, negative = loss of viability, most hits filed as cytotoxic | 900 compounds, 8% hits;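 also: compound exposure lasted 16 hours before reading; % is scaled to controls: 0 for no effect and ±100 for the full control effect; nearly all actives have a fitted effect of over 55% in size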
FLuc enzyme = firefly luciferase inhibition counter-screen. shares compounds with ELG1 DNA repair. purified firefly luciferase, luminescence counter-screen. Potency, µM (top dose mostly 57.5 µM), for the others: at the top dose activity, negative = inhibition, actives largely listed as inhibitors. 350 compounds, 10% hits; also: % is scaled to controls: 0 for no effect and ±100 for the full control effect
The depositor's hits bear a star; ? = inconclusive; / = no result shown. Rows were chosen to be rich in hits. Some 3.8% of all compounds tested hit in one or more screens of this group. Calls follow the shape of the dose curve; as a rule, active = well fitted curve in the direction sought with a large enough effect; inconclusive = small, poorly fitted or top-dose-only effect, or another doubt; inactive = no such curve, though single readings can be large; an effect the other way counts as inactive or inconclusive. Potency is read from the fitted curve at half-maximal effect.

SMILES | mIDH1 inhibitor | ELG1 DNA repair | A549 tox | Nrf2 activator | Nrf2 inh | ELG1 FLuc counter | ELG1-Luc inh | ELG1-Luc MMS | ELG1 5-FU | ELG1 MMS viab | ELG1 unstim viab | FLuc enzyme
CCOC(=O)c1c(C)nc2sc3c(=O)n(-c4ccc(OC)cc4)cnc3c2c1-c1ccc(OC)cc1 | 4% | -9% | -2% | 0% | 2% | -3% | 1.3µM* | -13% | 2% | -2% | -2% | -2%
CCn1cc(C(=O)NCCCN(C)c2ccccc2)c(=O)c2cc(S(=O)(=O)N(C)C)ccc21 | -15% | ? | -2% | -1% | ? | / | / | / | / | / | / | /
CCOC(=O)N1CCN(C(=O)c2cc(COc3ccc4ncccc4c3)on2)CC1 | 3% | 9.2µM* | -13% | 3% | 18µM* | -5% | 20µM* | 5.6µM* | 0% | 4.5µM* | 14µM* | -3%
COc1ccc(Nc2nc(-c3ccncc3)nc3ccccc23)cc1 | 9% | 2.9µM* | -3% | 8% | ? | 4% | 5µM* | ? | ? | -12% | ? | -7%
COc1ccc(CNC(=O)C(c2ccc(C)o2)N(Cc2cccs2)C(=O)Cc2cccs2)cc1 (stereo not drawn) | 5% | 21µM* | -26% | 0% | ? | -14% | 11µM* | ? | 4% | -4% | ? | 3%
CCC(CO)Oc1cc(NCc2ccccc2O)c2ncn(C(C)C)c2c1 (stereo not drawn) | ? | 2.3µM* | -14% | 8% | ? | / | 8.9µM* | 4.4µM* | 6% | 4.4µM* | ? | /
CCOc1ccc(CC(=O)Nc2nnc3n2CCS3)cc1 | -8% | / | 6% | 0% | / | / | / | / | / | / | / | /
O=C(CI)Nc1cccc2cccnc12 | / | / | -1% | / | ? | / | / | / | / | / | / | /
COc1ccc(-c2cc(C(F)F)n3ncc(C(=O)N4CCc5ccccc54)c3n2)cc1 | 5% | 0.52µM* | -11% | -1% | ? | 19% | 4.5µM* | ? | ? | ? | -11% | 4%
CCN(CC(=O)Nc1ccc(NC(C)=O)cc1)C(=O)c1cc(-c2ccccc2)nn1-c1ccccc1 | 6% | ? | 0% | 0% | -8% | / | / | / | / | / | / | /
COc1ccc(-c2nc(CNS(=O)(=O)c3ccccc3)cs2)cc1 | / | / | 1% | 1% | ? | / | / | / | / | / | / | /
CN(C)C(=O)c1ccc(NC(=O)c2cccc(S(=O)(=O)N3CCCCCC3)c2)cc1 | -8% | -26% | -2% | 0% | ? | / | / | / | / | / | / | /
CCC(=O)c1ccc(N2CCN(C(=O)c3ccc(F)cc3)CC2)c(F)c1 | 0% | -19% | 1% | -1% | -3% | / | / | / | / | / | / | /
O=C(COC(=O)CNC(=O)C1CCCCC1)NC1CCCC1 | / | / | 0% | / | -2% | / | / | / | / | / | / | /
CCOc1ccc(C(=O)Nc2ccccc2N2CCN(C(=O)c3ccccc3)CC2)cc1[N+](=O)[O-] | -3% | 4.6µM* | -9% | 3% | ? | / | 6.3µM* | ? | 6% | -1% | -15% | /
CCN(CCCNC(=O)CSc1cc(=O)n(CC)c2ccccc12)c1cccc(C)c1 | 18% | / | -14% | -1% | ? | / | / | / | / | / | / | /
CCN(CC)S(=O)(=O)c1cccc(NC(=O)COc2ccc(C#N)cc2OC)c1 | 7% | ? | -1% | 4% | -28% | / | / | / | / | / | / | /
O=C(N/N=C/c1sc(N2CCOCC2)nc1-c1ccccc1)c1cccc(S(=O)(=O)N2CCOCC2)c1 | 2% | 4.6µM* | ? | -1% | ? | / | 4µM* | 6.3µM* | 0% | ? | ? | /
CN(CCCC(=O)Nc1ccncc1)S(=O)(=O)c1ccc(Cl)cc1 | 1% | 2.3µM* | -15% | 0% | ? | 18% | -17% | 7.9µM* | -7% | 7.9µM* | ? | -6%
COc1cc2nc(CN(CCC(C)C)Cc3nc4cc(OC)c(OC)cc4c(=O)[nH]3)[nH]c(=O)c2cc1OC | -7% | 1.5µM* | 3% | 0% | 2% | / | 2.8µM* | ? | ? | 7% | -17% | /
COc1ccc(C2c3c(oc4cc(C)cc(C)c4c3=O)C(=O)N2Cc2ccco2)cc1OC (stereo not drawn) | / | / | 2% | 0% | 22% | / | / | / | / | / | / | /
COc1ccc(N(CC(=O)Nc2ccc(C)c(C)c2)S(=O)(=O)c2ccc(C)cc2)cc1OC | -23% | / | 1% | 0% | 4% | / | / | / | / | / | / | /
Cc1ccc(NC(=O)N(Cc2cc3cc(C)cc(C)c3[nH]c2=O)CC2COCCO2)cc1 (stereo not drawn) | -5% | -2% | -10% | -1% | -19% | / | / | / | / | / | / | /
O=C(/C=C/c1ccc(S(=O)(=O)N2CCOCC2)cc1)N1CCN(c2ccc(F)cc2)CC1 | -4% | 2.3µM* | -8% | -1% | ? | 0% | -28% | 7.1µM* | -5% | ? | ? | -15%
COc1cc(C(=O)OCCc2cc3ccccc3c(=O)o2)cc(OC)c1OC | 18% | ? | -15% | 13% | ? | / | 4.4µM* | ? | ? | ? | ? | /
Cc1c(C(=O)NCc2ccco2)oc2ccc(S(=O)(=O)N3CCC4(CC3)OCCO4)cc12 | -2% | 3.3µM* | 2% | 0% | -7% | 63% | 4.5µM* | -12% | ? | -11% | ? | 0%
Cc1ccc(C)c(CN2C(=O)c3ccccc3S(=O)(=O)c3ccc(C(=O)N4CCN(c5ccccn5)CC4)cc32)c1 | / | / | 10% | 6% | -17% | / | / | / | / | / | / | /
